Compound activity: PubChem BioAssay, National Center for Advancing Translational Sciences (NCATS)
Hits are enriched below; roughly 6.4% of the tested compounds scored in any of these assays.
VP16 counter – Gal4-VP16 reporter inhibition counter-screen; Drosophila S2 Gal4-VP16 UAS-luciferase, luminescence, 20 h; AID 2546; Potency, µM (doses to about 53.6 µM), without a hit: at the highest dose activity, negative = inhibition, most hits filed as inhibitors; actives 3.5% (n = 310,000);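 further: Gal4-VP16 expression switched on by copper sulfate through the metallothionein promoter; nearly all actives have a fitted effect of over 50% in size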
RORgamma inh – inhibitors of mouse ROR gamma transcriptional activity; actives 5.4% (n = 310,000); P51450; Drosophila S2 Gal4-RORgamma UAS-luciferase reporter, 20 h; Potency, µM (top dose mostly 53.6 µM), inactives show at the top dose activity change, negative = inhibition, most hits filed as inhibitors; further: nearly all actives have a fitted effect of over 60% in size
Target sequence (P51450 whole entry, looked up, the tested form may be a part): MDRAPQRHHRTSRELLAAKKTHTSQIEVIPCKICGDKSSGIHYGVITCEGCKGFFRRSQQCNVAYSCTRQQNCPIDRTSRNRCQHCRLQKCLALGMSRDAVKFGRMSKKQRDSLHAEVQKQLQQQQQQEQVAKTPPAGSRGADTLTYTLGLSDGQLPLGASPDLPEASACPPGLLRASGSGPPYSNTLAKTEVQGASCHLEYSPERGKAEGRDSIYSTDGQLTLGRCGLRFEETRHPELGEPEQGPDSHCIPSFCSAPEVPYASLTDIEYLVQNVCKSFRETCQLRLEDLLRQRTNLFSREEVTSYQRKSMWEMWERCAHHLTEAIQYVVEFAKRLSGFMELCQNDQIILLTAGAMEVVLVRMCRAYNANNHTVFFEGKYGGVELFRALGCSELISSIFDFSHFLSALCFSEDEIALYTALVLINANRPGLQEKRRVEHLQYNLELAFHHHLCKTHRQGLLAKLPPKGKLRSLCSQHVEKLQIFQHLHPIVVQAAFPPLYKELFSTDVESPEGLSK
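Schneider cells (Drosophila), stable Gal4 DBD–ROR gamma + UAS-luc; 1 hr cmpd preincubation; Cu2+ induction 700 uM final; 20 hr ambient; luminescence.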
Luc counter – blocks Kinase-Glo luciferase, a counter-screen artifact; Kinase-Glo luciferase, ATP luminescence, 8 min; Potency, µM (titrated, usually from 38.3 µM), without a hit: top-dose activity change, negative = inhibition, most hits filed as inhibitors; actives 0.28% (n = 200,000); AID 1379; further: nearly all actives have a fitted effect of over 60% in size
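Luminescence was the read-out, taken after 8-minute incubation at ambient temperature. Luciferase turned over luciferin with 10 uM ATP in imidazole pH 7.2 buffer containing KCl, MgCl2, Tween 20 and BSA.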
* marks the source's active call; other numbers are inactive results; ? = inconclusive; . = not tested or not shown; [ ] = dose if it differs, or a comment. The call rests on the fitted dose curve; in most records, active means well fitted curve in the direction sought with a large enough effect; inconclusive means small, poorly fitted or top-dose-only effect, or another doubt; inactive means no such curve, though single readings can be large; an effect the other way counts as inactive or inconclusive. On the % scale 0 is the no-effect control and ±100 the full control effect; potency means the concentration at half of the fitted maximal effect.

SMILES | VP16 counter | RORgamma inh | Luc counter
Cc1ccc(C(=O)N/C(=C\c2ccccc2)C(=O)NCc2cccnc2)cc1 | -3.9% | ? | -0.6%
O=C1/C(=C/c2ccccc2)SC(=S)N1N1C(=O)C2CC2C1=O (stereo unspecified) | -10.1% | -30.4% | -3.0%
CCNC(=S)/N=C(/Nc1ccc(OC)cc1)Nc1nc(C)cc(C)n1 | ? | 1.78µM* | .
COc1ccc(/C=C/C(=O)Nc2cc(C)nn2-c2nc3ccccc3n2Cc2cccc([N+](=O)[O-])c2)cc1 | -1.7% | 1.9% | -2.2%
O=C(NCC1CCCCC1)c1cccc(Br)c1 | -24.8% | -0.6% | .
COc1cc2[nH]c(=S)nc(NCc3ccc(C)cc3)c2cc1OC | 17.8µM* | 6.31µM* | .
COc1ccccc1N1CCN(c2ccc(-c3ccccc3)nn2)CC1 | ? | 21.2% | 8.91µM*
CCOC(=O)Nc1nc2ccccc2s1 | -6.8% | 6.3% | -8.8%
CC(=O)N1c2c(cc(Br)cc2S(=O)(=O)N2CCN(c3ccccc3F)CC2)CC1C (stereo unspecified) | 4.1% | ? | .
O=C(Nc1ccc(OC(F)F)c(Cl)c1)Nc1ccc2c(c1)OCO2 | 9.3% | 7.1% | -0.5%
COc1cccc(Oc2cn[nH]c2-c2ccc(OC)cc2O)c1 | 12.6µM* | 7.08µM* | -0.6%
Cn1cnnc1SCC(=O)Nc1ccccc1Oc1ccccc1 | -13.2% | 20.4% | -1.4%
C=CCNc1cc(C(F)(F)F)nc(-c2ccccn2)n1 | 7.08µM* | 1.58µM* | -1.1%
COc1cccc(NC(=S)N2C3CCCC2CC(NC(=O)C2CC2)C3)c1 (stereo unspecified) | -14.8% | 0.2% | .
CN(CC#CC(O)(c1ccccc1)c1ccccc1)C(C)(C)C | 2.4% | 0.1% | .
CC(=O)OCCN(C)c1cc(SC(C)C)c2nonc2c1[N+](=O)[O-] | 29.2% | ? | -0.4%
CC1CCC2C(=O)OC(CN=[N+]=[N-])CN2C1c1ccc(Br)cc1 (stereo unspecified) | 6.1%[10 µM] | -6.2%[10 µM] | .
CN(C)c1ccc(/C=N/n2c(COc3ccccc3)n[nH]c2=S)cc1 | 3.98µM* | 3.16µM* | 1.1%
Cc1noc(C)c1C(=O)N1CCC2(CCCN(c3ncccn3)C2)CC1 | 3.6% | 7.1% | 0.5%
Cc1ccc(Nc2c(-c3ccccn3)nc3ccc(C)cn23)cc1 | ? | 12.6µM* | -0.7%
Cc1ccc(OCC(=O)NNC(=O)C2CCCO2)c(C)c1 (stereo unspecified) | -13.7% | -6.0% | -1.4%
O=[N+]([O-])c1ccc(/C=N/NC2=NS(=O)(=O)c3ccccc32)cc1 | 8.6% | -10.5% | -0.6%
CCn1cc(S(=O)(=O)CC(=O)Nc2ccc3c(c2)OCCO3)c2ccccc21 | -0.2% | 11.4% | -2.3%
O=C(CNC(=O)c1ccc(Cl)cc1)c1ccc(Br)cc1 | 19.8% | 23.6% | .
S=c1[nH]c(-c2ccccc2)cn1-c1ccccc1 | 10µM* | 10µM* | .
SMILES | VP16 counter | RORgamma inh | Luc counter
Cc1cc(C)nc(N2CCCC(C(=O)Nc3cccc(Cl)c3)C2)n1 (stereo unspecified) | -7.3% | 24.4% | .
Cc1ccc(S(=O)(=O)Nc2cc(C)cn(Cc3ccc(F)cc3)c2=O)cc1 | 17.8µM* | ? | .
S=c1[nH]nc(Cn2nnc3ccccc32)n1-c1ccccc1 | -7.2% | ? | 5.2%
Cc1ccccc1-c1nnn(CC(=O)Nc2ccc3c(c2)OCCO3)n1 | -6.2%[10 µM] | ? | 1.5%
CS(=O)(=O)N(CCc1ccccc1)CC(=O)N1CCN(Cc2ccc3c(c2)OCO3)CC1 | ? | 35.4% | 2.4%
Cc1ccc(C(=O)CSC2=C(C#N)C(c3ccco3)C3=C(CC(C)(C)CC3=O)N2)cc1 (stereo unspecified) | -5.0% | 0.2% | -2.4%
Cc1onc(-c2ccccc2)c1C(=O)N1CCCCCC1 | -2.0% | 1.2% | .
CCOc1ccc(NC(=O)Nc2ccc(NC(C)=O)cc2)cc1 | -6.2% | 13.2% | -0.9%
Cc1ccc(C(=O)/C=C/Nc2cccc(O)c2)cc1 | 1µM* | 2.24µM* | ?
S=c1[nH]nc(-c2ccccn2)n1/N=C/c1cccs1 | 4.1% | -37.9% | -0.8%
[N-]=[N+]=N[C@@H]1[C@H](O)[C@H](CO)O[C@@H]1n1cnc2c(N)ncnc21 | . | . | -6.3%[7.66 µM]
S=c1[nH]nc(-c2ccc(Cl)cc2)n1/N=C/c1cccs1 | -20.0% | 3.55µM* | .
COc1cccc(C(=O)NC(=S)N2CCN(c3ccc(C(F)(F)F)cc3[N+](=O)[O-])CC2)c1 | 0.631µM* | 0.562µM* | -1.2%
CN1C(=O)CSc2ccc(NC(=O)N3CCN(c4ccccc4)CC3)cc21 | 8.0% | 14.4% | .
N/C(=N\OC(=O)c1cc([N+](=O)[O-])ccc1Cl)c1ccccn1 | ? | 3.98µM* | .
CCOc1ccc(NC(=O)NC(C)CC)cc1 (stereo unspecified) | -5.7% | 0.1% | -15.7%
O=NNc1nc2ccccc2n1Cc1ccccc1 | 2.82µM* | 1.78µM* | .
CCOC(=O)c1cc(C(=O)OCC)cc(-n2cc(O)c(C(=O)OCC)n2)c1 | 11.2µM* | ? | -1.4%
COc1ccc(S(=O)(=O)NCc2ccc(F)cc2)cc1OC | -4.1% | -13.3% | 2.5%
CN(C)C(=S)Nc1ccc2ccccc2c1 | ? | 15.8µM* | 3.7%
COc1ccc(NC(=O)CCCc2nnc3n(C)c(=O)c4sccc4n23)cc1 | 2.3% | 0.0% | .
CCc1ccc(C2C(C#N)=C(N)N(N(C)C)C3=C2C(=O)CCC3)cc1 (stereo unspecified) | 1.9% | -0.4% | .
O=C(c1ccc(Cl)cc1)N1CCCCC(Sc2nnc(-c3ccc4c(c3)OCO4)o2)C1=O (stereo unspecified) | ? | 1.41µM* | -0.9%
O=[N+]([O-])c1cc(C(F)(F)F)ccc1N1CCN(CCO)CC1 | -1.0% | 9.6% | 0.5%
Cc1ccc(OCCn2cc(/C=C/C(=O)O)c3ccccc32)cc1 | -0.5% | 22.2% | .
SMILES | VP16 counter | RORgamma inh | Luc counter
CC(=O)N1CCN(c2ccc(NC(=O)c3cccc(C)c3)cc2)CC1 | -8.5% | 21.2%[1.91 µM] | .
CC(C)(C)c1ccc(S(=O)(=O)/N=C2\C=C(NS(=O)(=O)c3ccccc3)C(=O)c3ccccc32)cc1 | -5.5% | 2.3% | .
O=C1C2C(c3ccccc3)CC=CC2C(c2cccc([N+](=O)[O-])c2)N1Cc1ccccc1 (stereo unspecified) | -1.1% | 20.2% | .
O=C(c1ccncc1)N1CCC[C@@]2(CCN(Cc3ccccc3)C2)C1 | 1.2% | 7.2% | -0.3%
COc1cccc(-c2nn(-c3ccccc3)cc2C(=O)Nc2nccs2)c1 | 17.8µM* | 6.31µM* | 0.1%
CCOC(=O)c1cc(S(=O)(=O)N2CCC(C)CC2)cn1C | -3.1% | -6.6% | .
CC(=O)c1cccc(NS(=O)(=O)c2ccc(NC(=O)N3CCCCC3)cc2)c1 | 10µM* | 39.5% | .
O=C(OCc1ccc(F)cc1)c1ccc2ccccc2n1 | 1.7% | 3.7% | -2.3%
ICCc1ccccc1 | 7.9% | -1.1% | .
COc1ccc2c(c1[N+](=O)[O-])CCC/C2=N/OC(=O)c1cccc2ccccc12 | 14.1µM* | -23.2% | -3.2%
COC(=O)C1=C(C)[C@@H](O)[C@@H](C)[C@](C)(c2cc(OC)c(C)c(OC)c2COc2ccccc2)O1 | 7.9% | -22.2% | -0.5%
Cc1ccc(-n2c(=S)[nH]c3c(oc4ccccc43)c2=O)cc1C | 1.78µM* | 1.41µM* | .
O=C(COC(=O)c1ccc(S(=O)(=O)N2CCCC2)cc1)NCc1cccs1 | -0.1%[10 µM] | -5.6% | 3.6%
CNC(=S)Nc1ccc(-c2nc3ccc(C)cc3s2)cc1 | 7.08µM* | 0.562µM* | -1.8%
O=C(O)C1C2CCC(O2)C1C(=O)Nc1ccc(OC(F)F)cc1 (stereo unspecified) | -0.5% | -12.0% | .
Cc1[nH]nc2c1C(c1ccc(-c3ccc(Cl)cc3)o1)C(C#N)=C(N)O2 (stereo unspecified) | ? | ? | 0.6%
